The supplement of paper PMC10849652
Targets with a hit are over-represented here; the source holds about 7,900 in all. About 0.6% of all pairs of compound and target were hits.

How the values were obtained:
Assay in all cases: log2 fold change, soluble protein after heating vs DMSO (PISA); higher = thermal stabilisation; K562 cells, 10 uM, 30 min; active = over 0.2 and 3.5 SD of the protein, either way, in both replicates (recomputed)
[1] = compound: CC1=CC=C(C=C1)SC2=C3C=C(SC3=CN=C2)C(=O)N
Summary of the method: (§1)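 K562 cells at 2×10^6 cells/mL were treated with 10 μM compound for 30 min. Aliquots were heated for 3 min across 48°C-58°C, pooled, and extracted in PBS with 0.5% NP-40 at 4°C; soluble protein was the supernatant after 21,000xg for 90 min. Soluble protein was quantified by TMTpro 16plex LC-MS/MS with channel sums equalised, and reported as log2 fold change in thermal stability against DMSO controls, with values from duplicates.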

[2] = compound: CCCS(=O)(=O)Nc1ccc(F)c(C(=O)c2c[nH]c3ncc(Cl)cc23)c1F
Summary of the method: as §1

[3] = compound: CCCc1cc(C)[nH]c(=O)c1CNC(=O)c1cc(-c2ccnc(N3CCN(C)CC3)c2)cc2c1cnn2C(C)C
Summary of the method: as §1

IRAK-1-4 Inhibitor I = compound: C1COCCN1CCN2C3=CC=CC=C3N=C2NC(=O)C4=CC(=CC=C4)[N+](=O)[O-] [IRAK-1-4 Inhibitor I]
Summary of the method: as §1

ibrutinib = compound: C=CC(=O)N1CCC[C@@H](n2nc(-c3ccc(Oc4ccccc4)cc3)c3c(N)ncnc32)C1 [ibrutinib]
Summary of the method: as §1

ralimetinib = compound: CC(C)(C)Cn1c(N)nc2ccc(-c3[nH]c(C(C)(C)C)nc3-c3ccc(F)cc3)nc21 [ralimetinib]
Summary of the method: as §1

[4] = compound: CC(C)(O)CC(=O)NCCn1ccc2ncnc(Nc3ccc(Oc4cccc(C(F)(F)F)c4)c(Cl)c3)c21
Summary of the method: as §1

[5] = compound: CC(C)C1=C2N=C(C=C(N2N=C1)NCC3=CC=CC=C3)NCCCCCCN
Summary of the method: as §1

[6] = compound: CC(C)C[C@@H](C=O)NC(=O)[C@H](CC(C)C)NC(=O)[C@H](CC(C)C)NC(=O)OCc1ccccc1
Summary of the method: as §1

pinometostat = compound: CC(C)N(C[C@H]1O[C@@H](n2cnc3c(N)ncnc32)[C@H](O)[C@@H]1O)[C@H]1C[C@@H](CCc2nc3cc(C(C)(C)C)ccc3[nH]2)C1 [pinometostat]
Summary of the method: as §1

[7] = compound: CC1=C(C(CC(=O)N1)C2=CC=C(C=C2)C(F)(F)F)C(=O)NC3=C(C=C4C(=C3)C=NN4)F
Summary of the method: as §1

[8] = compound: CC1=C(C2=C(C=C1)C(=O)C3=CC=CC=C3N2CCCN)C
Summary of the method: as §1

[9] = compound: CC1=C(C=C(C=C1)NC(=O)C2=CC(=CC=C2)C(C)(C)C#N)NC3=CC4=C(C=C3)N=CN(C4=O)C
Summary of the method: as §1

[10] = compound: CC1=C(C=C(C=C1)NC(=O)C2=CC(=CC=C2)N(C)C)NC(=O)C3=CC=C(C=C3)O
Summary of the method: as §1

[11] = compound: CC1=NC(=CC=C1)C2=C(N=C(N2)C(C)(C)C)C3=CC4=NC=CN=C4C=C3
Summary of the method: as §1

Nexturastat A = compound: CCCCN(Cc1ccc(C(=O)NO)cc1)C(=O)Nc1ccccc1 [Nexturastat A]
Summary of the method: as §1

vemurafenib = compound: CCCS(=O)(=O)Nc1ccc(F)c(C(=O)c2c[nH]c3ncc(-c4ccc(Cl)cc4)cc23)c1F [vemurafenib]
Summary of the method: as §1

givinostat = compound: CCN(CC)Cc1ccc2cc(COC(=O)Nc3ccc(C(=O)NO)cc3)ccc2c1 [givinostat]
Summary of the method: as §1

barasertib = compound: CCN(CCCOc1ccc2c(Nc3cc(CC(=O)Nc4cccc(F)c4)[nH]n3)ncnc2c1)CCOP(=O)(O)O [barasertib]
Summary of the method: as §1

[12] = compound: CC(=O)c1cnc2ccc(-c3cc(Cl)c(O)c(Cl)c3)nc2c1N[C@H]1CC[C@H](CN(C)C)CC1
Summary of the method: as §1

Measured: log2 fold change

OSBPL2 (UniProt Q9H1P3)
Sequence of UniProt Q9H1P3 (Q9H1P3 whole entry, looked up): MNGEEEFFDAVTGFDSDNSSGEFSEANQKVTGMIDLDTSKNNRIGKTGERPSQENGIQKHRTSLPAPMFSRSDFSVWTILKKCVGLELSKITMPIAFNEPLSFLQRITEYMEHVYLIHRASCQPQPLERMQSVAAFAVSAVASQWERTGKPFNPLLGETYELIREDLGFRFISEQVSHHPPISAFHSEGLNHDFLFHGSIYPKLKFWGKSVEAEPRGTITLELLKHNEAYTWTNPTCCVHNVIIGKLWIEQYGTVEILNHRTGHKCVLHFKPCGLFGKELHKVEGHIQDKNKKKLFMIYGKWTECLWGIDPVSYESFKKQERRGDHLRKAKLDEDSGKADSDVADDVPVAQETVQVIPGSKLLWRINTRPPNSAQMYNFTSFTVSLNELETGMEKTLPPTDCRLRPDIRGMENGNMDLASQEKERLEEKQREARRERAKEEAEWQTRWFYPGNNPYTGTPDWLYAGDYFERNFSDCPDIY
inactive: [1] -0.203 | [2] 0 | [3] -0.264

P4HA2 (UniProt O15460)
inactive: IRAK-1-4 Inhibitor I -0.072 | ibrutinib 0.168 | ralimetinib 0.038 | [4] 0.045 | [5] -0.017 | [6] 0.062 | pinometostat 0.06 | [7] 0.039 | [8] 0 | [9] -0.038 | [10] -0.014 | [1] 0.033 | [11] -0.102 | Nexturastat A 0.402 | vemurafenib -0.093 | [2] -0.038 | [3] 0.043 | givinostat 0.058 | barasertib 0.101

MLH1 (UniProt P40692)
active: [3] 0.584
inactive: ibrutinib -0.018 | [12] -0.112 | [4] -0.347 | [8] 0.008 | [1] 0.023 | Nexturastat A -0.014 | [2] 0.276 | barasertib 0.11

NA (UniProt J3KR12)
inactive: IRAK-1-4 Inhibitor I -0.191 | ibrutinib -0.159 | ralimetinib 0.011 | [4] -0.1 | [6] 0.017 | pinometostat 0.053 | [7] 0.046 | [10] 0.018 | [11] 0.073 | Nexturastat A -0.283 | [3] -0.046 | barasertib 0

NAP1L1 (UniProt B7Z9C2)
inactive: IRAK-1-4 Inhibitor I -0.147 | ibrutinib -0.04 | [12] -0.058 | [5] 0.359 | pinometostat -0.052 | [7] 0.111 | [11] 0.14 | vemurafenib -0.304 | [3] -0.109 | givinostat -0.053 | barasertib -0.002

MON1A (UniProt Q86VX9)
inactive: IRAK-1-4 Inhibitor I -0.005 | ibrutinib 0.231 | ralimetinib -0.213 | [4] -0.012 | [5] -0.151 | [6] 0.032 | pinometostat 0.002 | [7] 0.049 | [8] 0.129 | [9] 0.055 | [10] 0.004 | [1] -0.061 | [11] 0.061 | Nexturastat A 0.015 | [2] -0.011 | [3] 0.009 | givinostat 0.008 | barasertib 0.065

NIPSNAP2 (UniProt C9J7B1)
inactive: ibrutinib 0.052 | [12] -0.389 | [9] 0.067 | [3] -0.182 | barasertib 0.01

NUDT6 (UniProt P53370)
inactive: IRAK-1-4 Inhibitor I -0.143 | ralimetinib 0.183 | [4] -0.106 | [5] -0.033 | [6] 0.035 | pinometostat 0.071 | [7] -0.161 | [8] 0.283 | [10] 0.049 | [1] 0.064 | [11] 0.075 | Nexturastat A -0.119 | vemurafenib 0.002 | [2] -0.037 | [3] -0.092 | givinostat -0.027

MOB3B (UniProt Q86TA1)
inactive: IRAK-1-4 Inhibitor I -0.26 | ibrutinib -0.001 | [12] -0.026 | [5] -0.169 | pinometostat -0.056 | [7] -0.116 | [8] 0.024 | [1] -0.147 | [11] -0.033 | vemurafenib 0.137 | [2] -0.272 | [3] 0.039 | givinostat 0.174 | barasertib 0.018

OXR1 isoform 2 (UniProt Q8N573)
inactive: IRAK-1-4 Inhibitor I -0.044 | [12] -0.123 | ralimetinib -0.088 | [4] -0.118 | [6] 0.119 | pinometostat 0.066 | [7] -0.028 | [8] 0.031 | [10] -0.007 | [1] 0.008 | [11] -0.071 | Nexturastat A 0 | vemurafenib 0.126 | [2] 0.027

MORC2 (UniProt Q9Y6X9)
inactive: IRAK-1-4 Inhibitor I -0.292 | ibrutinib 0.042 | [12] -0.201 | [4] -0.074 | [5] -0.084 | pinometostat 0.038 | [1] -0.059 | [11] 0.047 | Nexturastat A -0.046 | [2] 0.208 | [3] 0.231 | givinostat 0.026 | barasertib -0.002

NEU3 isoform 2 (UniProt Q9UQ49)
active: [5] -0.984
inactive: [9] 0.022 | [1] -0.112 | [2] 0.133 | givinostat 0.189

MXRA7 isoform 3 (UniProt P84157)
inactive: ralimetinib -0.031 | [6] 0.151 | [10] 0.178 | [1] -0.174 | [2] 0.193

MSANTD2 (UniProt Q6P1R3)
inactive: [4] 0.047 | [8] 0.012 | [9] -0.024 | Nexturastat A 0.239 | vemurafenib -0.062

NKTR (UniProt P30414)
inactive: ibrutinib -0.191 | [5] 0.084 | [1] -0.041 | [2] -0.4 | [3] -0.045 | givinostat 0.532 | barasertib 0.042

NPC1L1 (UniProt Q9UHC9)
Sequence of UniProt Q9UHC9 (Q9UHC9 whole entry, looked up): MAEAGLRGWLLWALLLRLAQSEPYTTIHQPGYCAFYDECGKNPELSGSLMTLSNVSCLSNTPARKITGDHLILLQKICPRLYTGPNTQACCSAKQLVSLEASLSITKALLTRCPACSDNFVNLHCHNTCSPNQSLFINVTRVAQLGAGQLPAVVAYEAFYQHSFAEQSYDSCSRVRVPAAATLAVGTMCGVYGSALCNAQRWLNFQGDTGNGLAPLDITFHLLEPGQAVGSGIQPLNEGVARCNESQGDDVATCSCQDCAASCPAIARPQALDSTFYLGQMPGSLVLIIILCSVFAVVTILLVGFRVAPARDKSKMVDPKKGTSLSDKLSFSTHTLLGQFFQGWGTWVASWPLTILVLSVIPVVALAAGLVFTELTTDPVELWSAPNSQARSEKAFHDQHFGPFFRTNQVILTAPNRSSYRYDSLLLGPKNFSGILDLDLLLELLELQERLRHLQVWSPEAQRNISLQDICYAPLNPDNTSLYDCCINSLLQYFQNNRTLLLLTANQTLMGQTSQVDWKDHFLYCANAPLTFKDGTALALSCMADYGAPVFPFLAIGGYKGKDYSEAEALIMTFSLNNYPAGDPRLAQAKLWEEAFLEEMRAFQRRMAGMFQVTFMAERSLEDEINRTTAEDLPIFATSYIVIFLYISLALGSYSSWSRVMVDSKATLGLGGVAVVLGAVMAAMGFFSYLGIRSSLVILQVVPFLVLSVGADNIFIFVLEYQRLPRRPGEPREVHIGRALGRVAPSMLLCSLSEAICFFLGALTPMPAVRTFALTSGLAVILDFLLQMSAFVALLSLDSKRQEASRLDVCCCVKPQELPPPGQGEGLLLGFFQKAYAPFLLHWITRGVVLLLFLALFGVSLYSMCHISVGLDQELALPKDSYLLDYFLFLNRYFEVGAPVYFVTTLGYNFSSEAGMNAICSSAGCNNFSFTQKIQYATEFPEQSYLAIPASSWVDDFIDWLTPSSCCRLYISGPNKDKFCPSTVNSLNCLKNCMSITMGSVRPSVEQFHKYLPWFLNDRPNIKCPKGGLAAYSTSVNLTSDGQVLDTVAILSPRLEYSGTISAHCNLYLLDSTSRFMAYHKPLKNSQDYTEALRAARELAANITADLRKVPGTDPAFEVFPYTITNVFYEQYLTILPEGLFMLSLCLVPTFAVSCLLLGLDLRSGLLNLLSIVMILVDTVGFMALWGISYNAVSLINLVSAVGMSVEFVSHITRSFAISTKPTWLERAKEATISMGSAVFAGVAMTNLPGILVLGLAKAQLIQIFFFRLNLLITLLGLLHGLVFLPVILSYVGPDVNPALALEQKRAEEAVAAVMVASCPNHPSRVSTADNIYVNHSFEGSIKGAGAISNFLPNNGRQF
inactive: IRAK-1-4 Inhibitor I 0.014 | ibrutinib 0.047 | [12] -0.008 | pinometostat -0.136 | [7] -0.614 | [8] 0.085 | [9] -0.014 | [1] 0.152 | [11] 0.02 | vemurafenib -0.213 | [2] -0.109 | [3] 0.012 | barasertib -0.037

MYH16 (UniProt Q9H6N6)
Sequence of UniProt Q9H6N6 (Q9H6N6 whole entry, looked up): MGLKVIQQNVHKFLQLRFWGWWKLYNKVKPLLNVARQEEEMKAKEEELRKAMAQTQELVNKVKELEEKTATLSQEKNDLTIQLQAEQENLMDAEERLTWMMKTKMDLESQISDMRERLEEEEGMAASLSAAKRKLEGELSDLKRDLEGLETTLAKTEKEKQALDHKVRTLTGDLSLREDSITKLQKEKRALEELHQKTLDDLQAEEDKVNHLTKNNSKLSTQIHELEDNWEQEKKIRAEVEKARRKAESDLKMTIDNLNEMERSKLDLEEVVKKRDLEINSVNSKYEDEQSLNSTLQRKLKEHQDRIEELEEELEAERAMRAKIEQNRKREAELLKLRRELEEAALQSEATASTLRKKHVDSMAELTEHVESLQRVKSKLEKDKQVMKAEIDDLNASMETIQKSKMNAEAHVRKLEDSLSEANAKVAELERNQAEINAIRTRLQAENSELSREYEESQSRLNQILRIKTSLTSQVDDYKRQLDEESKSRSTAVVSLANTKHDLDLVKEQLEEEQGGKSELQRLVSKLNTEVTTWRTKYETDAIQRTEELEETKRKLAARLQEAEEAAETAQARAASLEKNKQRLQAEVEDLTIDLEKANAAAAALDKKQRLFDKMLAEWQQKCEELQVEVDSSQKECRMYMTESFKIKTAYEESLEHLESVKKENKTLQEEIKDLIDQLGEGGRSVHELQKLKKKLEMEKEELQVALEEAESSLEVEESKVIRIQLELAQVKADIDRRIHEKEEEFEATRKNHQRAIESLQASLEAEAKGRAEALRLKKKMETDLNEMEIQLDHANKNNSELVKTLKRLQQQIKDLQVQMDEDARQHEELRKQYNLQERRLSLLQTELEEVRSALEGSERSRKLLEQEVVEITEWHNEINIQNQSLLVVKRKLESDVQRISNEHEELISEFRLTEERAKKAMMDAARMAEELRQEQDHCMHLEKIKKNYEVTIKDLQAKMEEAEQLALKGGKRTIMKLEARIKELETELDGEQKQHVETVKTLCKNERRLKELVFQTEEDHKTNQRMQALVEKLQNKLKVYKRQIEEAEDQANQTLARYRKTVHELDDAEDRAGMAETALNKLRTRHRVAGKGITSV
inactive: IRAK-1-4 Inhibitor I -0.177 | ibrutinib -0.02 | [12] 0.045 | [5] 0.026 | pinometostat -0.019 | [7] -0.024 | [9] 0.484 | [1] 0.143 | vemurafenib 0.155 | [2] 0.216 | [3] 0.12 | givinostat -0.072 | barasertib -0.069
active: [8] 0.805 | [11] 0.724

PACRGL (UniProt Q8N7B6)
inactive: [9] 0.01

NASP isoform 2 (UniProt P49321)
inactive: [3] 1.06

NDUFA7 (UniProt M0R0N0)
inactive: ibrutinib -0.109 | [5] -0.136 | [9] -0.011 | vemurafenib -0.195 | givinostat 0.104 | barasertib 0.052

MTHFD1, A0A384N5Y3
inactive: ibrutinib 0.002 | [12] -0.085 | ralimetinib 0 | [4] -0.034 | [6] -0.008 | [7] -0.024 | [8] 0.049 | [9] 0.036 | [10] -0.107 | [1] -0.055 | Nexturastat A 0.013 | vemurafenib 0.088 | [2] 0.058 | [3] -0.035 | barasertib 0.044

MYSM1 (UniProt Q5VVJ2)
inactive: IRAK-1-4 Inhibitor I -0.264 | ibrutinib 0.291 | ralimetinib -0.022 | [6] -0.061 | pinometostat 0.153 | [9] 0.067 | [10] -0.298 | [11] 0.006 | barasertib -0.114

NA, A0A494C071
Sequence of NA, A0A494C071 (A0A494C071 whole entry, looked up): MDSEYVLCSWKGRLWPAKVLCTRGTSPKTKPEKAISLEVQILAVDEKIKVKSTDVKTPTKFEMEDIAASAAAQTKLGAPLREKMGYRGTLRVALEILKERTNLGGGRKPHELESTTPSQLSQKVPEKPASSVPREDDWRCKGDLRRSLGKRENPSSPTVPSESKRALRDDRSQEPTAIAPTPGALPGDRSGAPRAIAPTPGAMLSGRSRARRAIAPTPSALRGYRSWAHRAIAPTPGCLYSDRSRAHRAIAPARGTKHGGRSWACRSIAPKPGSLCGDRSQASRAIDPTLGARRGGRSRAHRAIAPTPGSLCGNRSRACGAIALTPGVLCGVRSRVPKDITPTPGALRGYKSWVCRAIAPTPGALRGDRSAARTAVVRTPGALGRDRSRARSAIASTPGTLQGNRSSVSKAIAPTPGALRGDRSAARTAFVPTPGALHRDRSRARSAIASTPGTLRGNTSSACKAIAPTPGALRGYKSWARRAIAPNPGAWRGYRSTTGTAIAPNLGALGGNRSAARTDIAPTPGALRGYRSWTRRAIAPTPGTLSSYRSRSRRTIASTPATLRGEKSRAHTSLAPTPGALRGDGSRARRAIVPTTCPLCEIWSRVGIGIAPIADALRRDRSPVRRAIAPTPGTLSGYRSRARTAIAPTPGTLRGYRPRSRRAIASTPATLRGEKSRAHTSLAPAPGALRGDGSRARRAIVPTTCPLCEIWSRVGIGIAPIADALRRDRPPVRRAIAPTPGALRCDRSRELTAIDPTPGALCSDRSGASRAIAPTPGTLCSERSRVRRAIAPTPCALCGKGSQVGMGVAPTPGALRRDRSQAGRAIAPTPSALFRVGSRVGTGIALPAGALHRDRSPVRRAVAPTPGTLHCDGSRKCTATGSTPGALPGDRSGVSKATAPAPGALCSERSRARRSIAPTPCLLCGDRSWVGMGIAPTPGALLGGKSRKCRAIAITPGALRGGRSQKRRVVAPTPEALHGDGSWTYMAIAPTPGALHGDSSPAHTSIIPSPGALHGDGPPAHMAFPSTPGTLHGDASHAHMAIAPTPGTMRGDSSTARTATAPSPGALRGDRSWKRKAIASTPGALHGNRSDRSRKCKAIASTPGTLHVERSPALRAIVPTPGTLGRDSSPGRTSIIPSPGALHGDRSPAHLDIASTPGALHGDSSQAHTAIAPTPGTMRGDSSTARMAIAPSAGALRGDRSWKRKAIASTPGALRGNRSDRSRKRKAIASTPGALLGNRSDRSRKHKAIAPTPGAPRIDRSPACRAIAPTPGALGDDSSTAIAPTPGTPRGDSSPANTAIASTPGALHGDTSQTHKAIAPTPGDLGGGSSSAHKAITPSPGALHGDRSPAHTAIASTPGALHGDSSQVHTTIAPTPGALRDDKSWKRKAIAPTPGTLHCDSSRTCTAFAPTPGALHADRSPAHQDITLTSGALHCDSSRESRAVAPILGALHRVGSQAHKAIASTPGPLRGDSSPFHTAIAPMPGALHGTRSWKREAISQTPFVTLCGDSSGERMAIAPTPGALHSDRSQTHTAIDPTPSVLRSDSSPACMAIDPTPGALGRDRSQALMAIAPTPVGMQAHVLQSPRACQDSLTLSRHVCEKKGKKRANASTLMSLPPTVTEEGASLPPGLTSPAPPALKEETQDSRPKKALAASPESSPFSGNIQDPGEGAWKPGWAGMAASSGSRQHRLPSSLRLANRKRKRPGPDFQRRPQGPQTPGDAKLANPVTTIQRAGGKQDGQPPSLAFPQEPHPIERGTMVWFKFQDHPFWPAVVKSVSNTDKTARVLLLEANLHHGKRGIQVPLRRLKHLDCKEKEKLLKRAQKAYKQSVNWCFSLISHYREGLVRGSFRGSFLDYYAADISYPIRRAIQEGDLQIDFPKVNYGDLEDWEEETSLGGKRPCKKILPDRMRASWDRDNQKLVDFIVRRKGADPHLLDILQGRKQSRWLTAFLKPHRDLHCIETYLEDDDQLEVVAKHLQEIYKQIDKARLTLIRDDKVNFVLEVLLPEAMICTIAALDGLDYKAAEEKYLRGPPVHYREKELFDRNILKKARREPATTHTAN
inactive: IRAK-1-4 Inhibitor I -0.011 | ibrutinib -0.1 | [12] -0.038 | [4] 0.03 | pinometostat -0.034 | [7] 0.013 | [8] -0.141 | [11] 0.011 | Nexturastat A -0.081 | vemurafenib -0.142 | [3] -0.159 | barasertib 0.043

NOS1AP (UniProt O75052)
active: [6] 1.38
inactive: ibrutinib -0.061 | ralimetinib 0.07 | [4] -0.073 | [5] -0.026 | [8] 0.154 | [10] -0.016 | [1] 0.08 | Nexturastat A -0.058 | vemurafenib -0.335 | [2] -0.161 | [3] 0.101 | givinostat -0.117 | barasertib 0.046

MPHOSPH8 isoform 2 (UniProt Q99549)
active: [8] -0.84
inactive: IRAK-1-4 Inhibitor I -0.149 | [12] 0.026 | ralimetinib 0.271 | [4] -0.06 | [6] 0.035 | pinometostat -0.027 | [9] -0.159 | [10] 0.179 | [1] -0.159 | [11] -0.022 | Nexturastat A -0.013 | vemurafenib -0.02 | [2] -0.1 | [3] -0.002

NCBP2AS2 (UniProt Q69YL0)
Sequence of UniProt Q69YL0 (Q69YL0 whole entry, looked up): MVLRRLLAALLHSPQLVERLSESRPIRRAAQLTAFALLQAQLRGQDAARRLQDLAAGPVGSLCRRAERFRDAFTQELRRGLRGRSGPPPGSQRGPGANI
active: [5] -0.869
inactive: ibrutinib 0.07 | [12] 0.21 | ralimetinib -0.01 | [6] 0.026 | [7] 0.089 | [8] -0.008 | [9] 0.069 | [10] 0.017 | [1] 0.162 | vemurafenib -0.039 | [2] 0.037 | [3] -0.096 | givinostat -0.146 | barasertib 0.072

NOLC1 isoform 3 (UniProt Q14978)
inactive: [5] 0.151 | givinostat -0.02

OSBPL3 (UniProt Q9H4L5)
inactive: IRAK-1-4 Inhibitor I -0.083 | [12] -0.277 | ralimetinib 0.309 | [4] 0.252 | [5] 0.506 | [6] 0.206 | pinometostat 0.204 | [7] -0.165 | [8] -0.069 | [9] 0.35 | [10] 0.04 | [1] 0.006 | [11] -0.062 | Nexturastat A 0.471 | vemurafenib -0.267 | [2] -0.09 | givinostat -0.204
